Rows were chosen to be rich in hits. Some 4.2% of all compounds tested hit in one or more screens of this group.
TIM10 inh = TIM10 yeast growth inhibition | S. cerevisiae TIM10 strain growth, BacTiter-Glo luminescence, 24 h | inhibition, % at 10 µM | AID 463195 | actives 1.4% (n = 330,000);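 active = inhibition of 40% or more at the single tested concentration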;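 also: wild-type TIM10 isogenic control strain grown at permissive 25 °C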
NALP1 inh = inhibitors of NALP1 inflammasome in yeast | S. cerevisiae NALP1/ASC/caspase-1 growth, X-gal OD620, 72 h | inhibition, % at 10 µM | actives 0.61% (n = 280,000) | AID 2071; in the data active = inhibition mostly above about 24%, no sharp cut-off; inactive = mostly below about 32%
tim10-1 inh = tim10-1 yeast growth inhibition. inhibition, % at 20 µM. actives 2.2% (n = 330,000). S. cerevisiae tim10-1 ts strain growth, BacTiter-Glo, 24 h;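 active = inhibition of at least 40%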;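 also: mutant grown at 25 °C; 0% = DMSO wells with yeast and 100% = wells holding no yeast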
tim23-1 inh = inhibits growth of tim23-1 mutant yeast. S. cerevisiae tim23-1 growth, BacTiter-Glo luminescence, 24 h. inhibition, % at 20 µM. actives 1.3% (n = 330,000);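 active = growth inhibition of the mutant yeast at or above 50%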;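 also: temperature-sensitive mutant grown at 25 °C; plate controls were DMSO-treated mutant yeast for no effect and medium wells lacking yeast for full effect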
V-ATPase pH = alters yeast V-ATPase proton transport | S. cerevisiae, pHLuorin cytosolic pH fluorescence | AID 504577 | actives 0.37% (n = 350,000) | response, % at 10 µM; in the data active = response mostly above about 7.3%, no sharp cut-off; inactive = mostly below about 5.4%; also: actives read high
NLRP3 yeast inh = blocks the NALP3 inflammasome reconstituted in yeast; Yeast reconstituted NLRP3/ASC/caspase-1, beta-gal luminescence, 24 h; inhibition, % at 10 µM; actives 0.39% (n = 330,000); AID 2825;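 active = inhibition of 50% or more; inactive = inhibition below 50%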;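 also: plate controls were induced DMSO wells for no effect and uninduced yeast grown without galactose for full effect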
NALP3 confirm = NALP3 inhibition confirmation in yeast; shares compounds with NLRP3 yeast inh; inhibition, % at 10 µM; yeast expressing human NALP3, luminescence; actives 81% (n = 1,300); in the data active = inhibition above about 48%
Casp1 ASC ctr = counter-screen for NALP3 inhibitors: yeast caspase-1-ASC; inhibition, % at 10 µM; yeast expressing Caspase-1-ASC, luminescence counter screen; shares compounds with NLRP3 yeast inh; AID 488784; actives 66% (n = 1,000)
NALP3 retest = confirmation retest of NALP3 inhibitors in yeast. shares compounds with NLRP3 yeast inh. yeast expressing human NALP3, luminescence read-out. inhibition, % at 10 µM. actives 53% (n = 1,000). AID 488794
tim10-1 confirm = tim10-1 yeast growth inhibition, confirmed | inhibition, % at 20 µM | S. cerevisiae tim10-1 ts strain growth, BacTiter-Glo, 24 h | actives 56% (n = 7,400) | shares compounds with tim10-1 inh;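 active = inhibition of yeast growth at or above a set limit in either of two repeat tests at 20 µM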;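 also: tim10-1 mutant grown at permissive 25 °C to find synthetic lethal compounds; 0% = DMSO yeast wells and 100% = medium wells without yeast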
TIM10 conf = TIM10 yeast growth inhibition, confirmed. shares compounds with TIM10 inh. inhibition, % at 10 µM. S. cerevisiae tim10 strain growth, BacTiter-Glo luminescence, 24 h. actives 63% (n = 4,600);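 active = inhibition of yeast growth at or above a set limit in either of two replicates at 10 µM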;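 also: this counterscreen used the strain with wild-type TIM10; 0% = yeast with DMSO and 100% = medium wells lacking yeast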
tim23-1 confirm = confirmation of tim23-1 mutant yeast growth inhibitors. shares compounds with tim23-1 inh. S. cerevisiae tim23-1 growth, BacTiter-Glo luminescence, 24 h. actives 83% (n = 4,400). AID 463218. inhibition, % at 20 µM;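 active = inhibition above about 39% in either of two replicate wells at 20 µM, limit read from the data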;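 also: temperature-sensitive tim23-1 mutant grown at 25 °C; 0% = DMSO wells with yeast and 100% = medium wells without yeast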
The depositor's hits bear a star. Rule as the data show it, unless noted: active = inhibition above about 50%; inactive = the rest.

How did Cc1ccc2nc(NC(=O)Cn3nc(C)c([N+](=O)[O-])c3C)sc2c1 do in these assays?
TIM10 inh: 47.6*; NALP1 inh: 26.0; tim10-1 inh: 25.3; tim23-1 inh: 50.8*; V-ATPase pH: 6.9; NLRP3 yeast inh: 50.0; NALP3 confirm: -2.5; TIM10 conf: -9.3; tim23-1 confirm: 64.6*

What do the screens show for `CN(C(=O)c1nn(C)c2c1CSc1ccccc1-2)c1ccc(F)cc1`?
TIM10 inh: -0.3; NALP1 inh: 7.5; tim10-1 inh: 35.3; tim23-1 inh: 36.9; V-ATPase pH: 3.8; NLRP3 yeast inh: 9.2

Results for S=c1[nH]nc(COc2ccccc2)n1/N=C/c1ccccc1Cl ?
TIM10 inh: 28.9; NALP1 inh: -14.6; tim10-1 inh: 35.4; tim23-1 inh: 24.1; V-ATPase pH: 9.8; NLRP3 yeast inh: 14.5

What do the screens show for `Cc1nc2ccc(C(C(F)(F)F)(C(F)(F)F)C(F)(F)F)cc2[nH]1`?
TIM10 inh: 34.8; NALP1 inh: 40.0*; tim10-1 inh: 30.5; tim23-1 inh: 59.4*; V-ATPase pH: 0.6; NLRP3 yeast inh: 94.8*; NALP3 confirm: 89.7*; Casp1 ASC ctr: 88.8*; NALP3 retest: 80.0*; tim23-1 confirm: 65.8*

What do the screens show for `Cc1ccc(-c2csc(NC(=O)c3cccc(C)c3)c2C(=O)O)cc1`?
TIM10 inh: 82.6*; tim10-1 inh: 72.0*; tim23-1 inh: 83.2*; V-ATPase pH: 7.6; NLRP3 yeast inh: 64.6*; NALP3 confirm: 69.6*; Casp1 ASC ctr: 65.8*; NALP3 retest: 61.2*; tim10-1 confirm: 83.8*; TIM10 conf: 90.0*; tim23-1 confirm: 89.2*

How did CC(C)(C)C1CCC(=NOC(=O)c2ccc(F)cc2)CC1 (stereo unspecified) do in these assays?
TIM10 inh: 84.6*; NALP1 inh: -21.9; tim10-1 inh: 44.8*; tim23-1 inh: 67.0*; V-ATPase pH: 6.5; NLRP3 yeast inh: 58.6*; NALP3 confirm: 78.7*; Casp1 ASC ctr: 53.8*; NALP3 retest: 41.9; tim10-1 confirm: 3.6; TIM10 conf: 83.0*; tim23-1 confirm: 62.5*

How did COc1ccc(/C=C/C(=O)Nc2ccc3c(c2)CCC3)cc1OC do in these assays?
TIM10 inh: 21.5; NALP1 inh: 51.1; tim10-1 inh: -36.3; tim23-1 inh: 54.0*; V-ATPase pH: -1.2; NLRP3 yeast inh: 59.5*; NALP3 confirm: 26.1; tim23-1 confirm: 54.8*

Results for COC(=O)C(NC(=O)C(NC(=O)C1CCC(C)CC1)C(C)C)C(C)C (stereo unspecified) ?
TIM10 inh: -4.2; tim10-1 inh: -1.0; tim23-1 inh: 13.2; V-ATPase pH: -1.7; NLRP3 yeast inh: 2.5

How did COCC#Cc1ccc2c(c1)O[C@@H](CN(C)C(=O)Nc1ccc(OC)cc1)[C@H](C)CN([C@H](C)CO)S2(=O)=O do in these assays?
V-ATPase pH: 2.1

How did N#Cc1cccc(NC(=O)COC(=O)c2ccc[n+]([O-])c2)c1 do in these assays?
TIM10 inh: 0.2; tim10-1 inh: 0.3; tim23-1 inh: 0.4; V-ATPase pH: -0.7; NLRP3 yeast inh: -2.3

What do the screens show for `O=C(N/N=C/c1ccc(O)c(O)c1)NC12CC3CC(CC(C3)C1)C2`?
TIM10 inh: -3.0; NALP1 inh: 5.8; tim10-1 inh: 20.3; tim23-1 inh: 12.6; V-ATPase pH: 2.5; NLRP3 yeast inh: 4.5

What do the screens show for `FC(F)(F)Sc1ccc(NC(=S)NCc2ccccc2)cc1`?
TIM10 inh: 53.0*; NALP1 inh: 18.9; tim10-1 inh: 57.9*; tim23-1 inh: 52.3*; V-ATPase pH: 2.8; NLRP3 yeast inh: 52.8*; NALP3 confirm: 23.6; tim10-1 confirm: 69.9*; TIM10 conf: 58.7*; tim23-1 confirm: 53.4*

What do the screens show for `CN1CCN(S(=O)(=O)c2ccc(SCCOc3ccc(Cl)cc3)nc2)CC1`?
TIM10 inh: 64.7*; tim10-1 inh: 39.2; tim23-1 inh: 60.9*; V-ATPase pH: 1.6; NLRP3 yeast inh: 73.7*; NALP3 confirm: 74.3*; Casp1 ASC ctr: 22.9; NALP3 retest: 17.9; TIM10 conf: 68.9*; tim23-1 confirm: 38.6*

What do the screens show for `c1ccc(N2CCCCC2)c(Nc2nc3ccccc3n3cnnc23)c1`?
TIM10 inh: 12.5; NALP1 inh: 10.9; tim10-1 inh: 16.2; tim23-1 inh: 28.1; V-ATPase pH: 1.0; NLRP3 yeast inh: -0.6

Results for COc1ccc2c(=O)c(-c3nc(C)cs3)coc2c1 ?
TIM10 inh: 63.8*; tim10-1 inh: 42.8*; tim23-1 inh: 51.7*; V-ATPase pH: -2.1; NLRP3 yeast inh: 76.8*; NALP3 confirm: 54.0*; Casp1 ASC ctr: 68.5*; NALP3 retest: 65.8*; tim10-1 confirm: 32.5*; TIM10 conf: -39.0; tim23-1 confirm: 65.5*

What do the screens show for `O=C(c1ccccc1)N1CCN(c2ccc([N+](=O)[O-])c(NCC3CCCO3)c2)CC1` (stereo unspecified)?
TIM10 inh: 9.7; NALP1 inh: 7.2; tim10-1 inh: 35.2; tim23-1 inh: 25.8; V-ATPase pH: 3.7; NLRP3 yeast inh: 14.1

How did O=C1CC(c2ccccc2)CC(O)=C1C=NC1CCCC1 (stereo unspecified) do in these assays?
TIM10 inh: 3.9; NALP1 inh: 16.4; tim10-1 inh: 11.8; tim23-1 inh: 12.8; V-ATPase pH: -0.8; NLRP3 yeast inh: 15.6

How did OCCNc1nc(-c2ccccc2)nc2ccccc12 do in these assays?
TIM10 inh: 9.8; NALP1 inh: 13.7; tim10-1 inh: 11.1; tim23-1 inh: 15.8; V-ATPase pH: 5.1; NLRP3 yeast inh: -3.2
